Assay results as given in PubChem BioAssay.
A number with no mark means an inactive call. How the calls were made is not given here.

Tested on: Aerobactin synthetase IucA (Klebsiella pneumoniae, hypervirulent)
Assay: IucA enzyme inhibition, biochemical, LOPAC library, absorbance readout (AID 1346212);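 further: 100% = no compound wells and 0% = no enzyme wells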
Settings: IucA enzyme assay, absorbance (OD) readout; stronger effect = lower value;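 tested at 8 µM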

| SMILES | remaining activity [%] |
| --- | --- |
| COc1ccc(CCn2nnnc2C2(c3ccc(C)cc3)CC2)cc1 | 115 |
| C#Cc1ccc2c(c1)C(=O)N(C)Cc1c(C(=O)OCCCc3nc(C(=O)O)c4n3-c3ccc(C#C)cc3C(=O)N(C)C4)ncn1-2 | 97.1 |
| COc1ccccc1N1CCN(CCCCN2C(=O)c3ccccc3C2=O)CC1 | 113 |
| CCCn1c(=O)c2[nH]c(-c3ccc(OCC(=O)Nc4ccc(C#N)cc4)cc3)nc2n(CCC)c1=O | 109 |
| C[C@@H]1[C@@H]2Cc3ccc(O)cc3[C@@]1(C)CCN2CC1CC1 | 103 |
| CN(C)CCCO[C@@H]1[C@H]2OC(C)(C)O[C@H]2O[C@@H]1[C@H](O)CO | 113 |
| NC(N)=NC(=O)c1nc(Cl)c(N2CCCCCC2)nc1N | 120 |
| CN1CCc2cccc3c2[C@H]1Cc1ccc(O)c(O)c1-3 | 107 |
| Cn1c(=O)[nH]c2ncn(C)c2c1=O | 113 |
| Oc1ccccc1O | 112 |
| N#C/C(=C\c1ccc(O)c(O)c1)C(=O)NCc1ccccc1 | 101 |
| CCCCCCCCCCCCCCCC(=O)NCC(COP(=O)([O-])OCC[N+](C)(C)C)OCC (stereo not drawn) | 74.4 |
| c1ccc(C2CN3CCSC3=N2)cc1 (stereo not drawn) | 92.5 |
| N#C/C(=C\c1ccc(O)c(O)c1)C(=O)NCCCc1ccccc1 | 103 |
| O=c1[nH]c2ccccc2c2ccccc12 | 97.7 |
| CC(C)(C)c1ccc(S(=O)(=O)/C=C/C#N)cc1 | 119 |
| CC1=C(/C=C/C(C)=C/C=C/C(C)=C/C=C/C=C(C)/C=C/C=C(C)/C=C/C2=C(C)C(=O)[C@@H](O)CC2(C)C)C(C)(C)C[C@H](O)C1=O | 107 |

| SMILES | remaining activity [%] |
| --- | --- |
| O=c1ccc2c(OCCCCc3ccccc3)c3ccoc3cc2o1 | 123 |
| CC(C)(Sc1ccc(CCN(CCCCC2CCCCC2)C(=O)NC2CCCCC2)cc1)C(=O)O | 119 |
| O=Nc1ccc2oc(=O)ccc2c1 | 103 |
| N#C/C(=C\c1c[nH]c2ccccc12)C(=O)c1ccc(O)c(O)c1 | 97.5 |
| COc1nc(C)nc(Cl)c1NC1=NCCN1 | 119 |
| c1ccc2nc(C3=NCCN3)ccc2c1 | 121 |
| CN(C)c1cc2c(Nc3ccc4c(cnn4Cc4ccccc4)c3)ncnc2cn1 | 115 |
| O=c1c(O)c(-c2cc(O)c(O)c(O)c2)oc2cc(O)cc(O)c12 | 115 |
| CCCCCCCCCCCCCCCCCCNC(=O)OCC(COP(=O)([O-])OCC[n+]1ccsc1)OC (stereo not drawn) | 126 |
| CN(C)C(N)=NCCC[C@H](N)C(=O)O | 97.3 |
| N[C@@H](CCCC(=O)O)C(=O)O | 110 |
| N#C/C(=C\c1ccc(O)c(O)c1)C(=O)NCCc1ccccc1 | 102 |
| NC(=NCCC[C@H](N)C(=O)O)NO | 101 |
| CC(N)(Cc1ccc(O)cc1)C(=O)O (stereo not drawn) | 106 |
| C[C@]12CCC(=O)C=C1CC[C@@H]1[C@@H]2C(=O)C[C@@]2(C)[C@H]1CC[C@]2(O)C(=O)CO | 105 |
| C#CCn1c(=O)c2c(ncn2C)n(C)c1=O | 109 |
